Experimental data published in PubChem BioAssay AID602250 (The Scripps Research Institute Molecular Screening Center, 2012).
Hit rate of the full screen: of about 360,000 compounds, about 2,200 (0.61%) were called active.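 The calls were made as follows: active = inhibition above a per-plate cutoff, the plate's mean sample inhibition plus 3 SD (cut at about 24% in these data); inactive = the rest.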 The full list was thinned out, with actives kept by preference.

Assay: nonselective inhibitors of ATP calcium response in CHO-K1, primary screen, counter-screen for M1 antagonist project, cell-based, Fluo-8 calcium fluorescence, full deck, 1536-well (AID 602250);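 also: 0% = DMSO plus EC80 ATP and 100% = DMSO alone without ATP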
Conditions: CHO-K1 parental, ATP-induced calcium, Fluo-8 fluorescence; at 3 µM; active compounds read high
For `CC(=O)c1cccc(S(=O)(=O)N2CCC(n3nnc4cc(F)ccc43)CC2)c1`, the inhibition was -5.37% (inactive).
With `CCOC(=O)C1CN(S(=O)(=O)c2ccc(F)cc2)C1` the inhibition was 0.12% (inactive).
In the case of `CC(C)n1c(=O)[nH]c2cc(C(=O)Nc3ccccc3)ccc21`, the inhibition was 2.48% (inactive).
For `COc1cc(C(c2c(NC(=O)c3ccco3)sc(C)c2C)N2CCOCC2)cc(OC)c1OC` (stereo unspecified), the inhibition was 5.36% (inactive).
For `COC(=O)c1ccc(C(=O)NC2CC(C)(C)Cc3c2cnn3-c2ccc(F)cc2)nc1` (stereo unspecified), the inhibition was -7.53% (inactive).
With `CCOC(=O)C1CCN(C(=O)c2ccc3c(=O)n4nc(Nc5ccccc5CC)sc4nc3c2)CC1` the inhibition was -9.89% (inactive).
For `Cc1c(NC(=O)CSCc2ccccc2)cccc1C(=O)O`, the inhibition was -4.2% (inactive).
In the case of `CCN1C(=O)C(C(=O)NC(C)c2ccccc2)C2CC1(C)Oc1ccccc12` (stereo unspecified), the inhibition was -9.9% (inactive).
For `C[C@H](NC(=O)[C@@H]1CCCN1C(=O)[C@@H]1CCCN1C(=O)c1ccccc1)c1ccccc1`, the inhibition was -24.1% (inactive).
With `Cc1ccc(-n2nc3c(=O)n(C(C)C(=O)NCc4ccc5c(c4)OCO5)nc(C)c3c2C)cc1` (stereo unspecified) the inhibition was -17.4% (inactive).
For `CS(=O)(=O)N1CCc2cc(C(=O)Nc3ccccc3Br)ccc21`, the inhibition was 25.4% (active).
In the case of `COc1cc(S(=O)(=O)N2CCOCC2)ccc1NC(=O)COc1ccc(N(C)S(=O)(=O)c2ccc(C)cc2)cc1`, the inhibition was -12% (inactive).
With `O=C(COc1ccccc1)N1CCN=C1SCc1cccc(F)c1` the inhibition was -5.27% (inactive).
In the case of `O=C(Nc1ccncc1)c1cc2ccccc2o1`, the inhibition was 23.7% (active).
In the case of `O=C(c1ccc(S(=O)(=O)N2CCOCC2)cc1)N1CCN(c2ccccc2)CC1`, the inhibition was 24.7% (active).
In the case of `O=C(Nc1ccc2c(c1)OCCO2)C1c2ccccc2OCC(=O)N1Cc1ccccn1` (stereo unspecified), the inhibition was -12.5% (inactive).
In the case of `NS(=O)(=O)c1ccc(NC(=O)COC(=O)c2c3c(nc4ccccc24)/C(=C\c2ccc4c(c2)OCO4)CCC3)cc1`, the inhibition was 26.9% (active).
For `CC1(C(=O)NCc2ccc3c(c2)OCO3)CCN1CCc1ccccc1` (stereo unspecified), the inhibition was -8.04% (inactive).
With `CCCC(C)c1nnc(NC(=O)C2CC(=O)N(c3ccc(OCC)cc3)C2)s1` (stereo unspecified) the inhibition was -4.36% (inactive).
For `Cc1ccc(NC(=O)Nc2ccc3oc(C)nc3c2)cc1`, the inhibition was -8.85% (inactive).
For `Cc1onc(-c2c(F)cccc2Cl)c1C(=O)N(C)CC(=O)Nc1cccc(F)c1`, the inhibition was -0.6% (inactive).
With `CCC(C)NC(=O)Cn1nc(C(F)(F)F)c2c1CCC2` (stereo unspecified) the inhibition was -24.7% (inactive).
For `O=C(CN1CCN(S(=O)(=O)c2ccc3ccccc3c2)CC1)NC(=O)NC1CCCCC1`, the inhibition was -2.87% (inactive).
For `O=C1CC(c2ccccc2)=NN1c1ccc([N+](=O)[O-])cc1`, the inhibition was 26.7% (active).
In the case of `COc1ccc(NS(=O)(=O)c2ccc(Oc3c(C#N)cccc3C#N)cc2)cc1`, the inhibition was 49.1% (active).
With `CC1=C2C(=O)OC(c3ccoc3)C2(C)CCC1` (stereo unspecified) the inhibition was -12.4% (inactive).
In the case of `CCOc1ccccc1N1C(=O)CC(Sc2nccc(C)n2)C1=O` (stereo unspecified), the inhibition was -15.2% (inactive).
With `Cc1ccc(NC(=O)[C@H](Cc2ccccc2)NC(=O)C2CCNCC2)cc1` the inhibition was -21.4% (inactive).
With `Fc1ccccc1CNC(=S)Nc1ccc(Cl)cc1` the inhibition was 7.2% (inactive).
With `CCOC(=O)c1c(N=CN(C)C)c(C#N)c2n1CCCC2` the inhibition was -8.04% (inactive).
In the case of `O=C(Nc1ccc([N+](=O)[O-])cc1)OCCc1ccccn1`, the inhibition was -2.63% (inactive).
For `Cc1nn(Cc2ccc(Cl)c(Cl)c2)c(C)c1NC(=O)c1cc(C2CC2)on1`, the inhibition was -3.24% (inactive).
In the case of `Cc1c(NC(=O)Nc2ccccc2Cl)sc(=S)n1C`, the inhibition was 24.7% (active).
With `CCC(NC(=O)C1CCCC1)c1ccc(C)cc1` (stereo unspecified) the inhibition was -8.16% (inactive).
For `CC(C)(C)n1nc2c(c1NC(=O)c1cc3ccccc3o1)CSC2`, the inhibition was -14.9% (inactive).
In the case of `CC(=O)c1cccc(NC(=S)N2CCN(S(C)(=O)=O)CC2)c1`, the inhibition was -7.23% (inactive).
In the case of `Nc1nonc1-c1nc2ccccc2n1Cc1ccc(F)cc1`, the inhibition was 24.1% (active).
In the case of `Cc1cccc(NC(=O)c2ccc3nsnc3c2)c1C`, the inhibition was -0.08% (inactive).
For `CCC(=O)N1Cc2cc(C(=O)NCc3cccc(F)c3)nc(-c3cccc(C4=CCCC4)c3)c2[C@H]1CCO`, the inhibition was -1.18% (inactive).
In the case of `CC(C)(C)n1nnnc1C(c1ccc2ncccc2c1)N1CCSCC1` (stereo unspecified), the inhibition was -9.5% (inactive).
For `COc1cc(-c2nnc(Cn3cc(C(F)(F)F)ccc3=O)o2)cc(OC)c1OC`, the inhibition was 27.6% (active).
With `Cc1ccc2nc(NC(=O)CSc3nc(=O)n(CCCN(C)C)c4c3CCC4)sc2c1` the inhibition was -19.7% (inactive).
For `Cn1cncc1COC(=O)c1ccc(Cl)cc1`, the inhibition was 9.06% (inactive).
With `COC(=O)c1ccc(-c2c(-c3ccccc3)ncc3cc(OC)c(OC)cc23)cc1` the inhibition was 8.1% (inactive).
In the case of `CN(Cc1nc(-c2cnccn2)no1)Cc1n[nH]c2c1CCCCC2`, the inhibition was -7.73% (inactive).
In the case of `O=C(NNc1nc(N2CCCC2)nc(N2CCCC2)n1)c1ccccc1`, the inhibition was -8.06% (inactive).
For `O=Cc1c(NCCc2cccc(F)c2)c2ccccc2[nH]c1=O`, the inhibition was -10.6% (inactive).
In the case of `O=C(NN1C(=O)C2CCCCC2C1=O)c1ccco1` (stereo unspecified), the inhibition was -4.97% (inactive).
For `FC(F)(F)COc1nc(N2CCCCC2)nc(N2CCNCC2)n1`, the inhibition was -9.46% (inactive).
In the case of `CN(C(=O)CSc1nnc(-c2n[nH]c3ccccc23)o1)c1ccccc1`, the inhibition was -5.61% (inactive).
For `COc1cc(OC)cc(-c2nnc(SCC(=O)Nc3ccc(C(=O)O)cc3)s2)c1`, the inhibition was -8.28% (inactive).
For `OCCc1ccc(NCCc2ccco2)cc1`, the inhibition was 29.2% (active).
With `Cc1cccc(CSc2nc3c(c(=O)n2C)SCC3)c1` the inhibition was 27.6% (active).
With `COc1ccc(S(=O)(=O)N2CCCCC2)cc1NC(=O)COc1ccccc1` the inhibition was -8.54% (inactive).
In the case of `Cc1nc(CN(C)C(=O)CC2C(=O)NCCN2Cc2ccc(F)cc2)cs1` (stereo unspecified), the inhibition was -6.22% (inactive).
For `CC(C)CN(CC(C)C)CC(O)CN(c1ccccc1)S(=O)(=O)c1ccccc1[N+](=O)[O-]` (stereo unspecified), the inhibition was -22.2% (inactive).
For `NC1=NC2(CCCCC2)N(c2ccc(F)cc2F)C(N)=N1`, the inhibition was 13.8% (inactive).
For `Cc1ccc(C)c(NC(=O)C2Cc3ccccc3CN2C(=O)OCc2ccccc2)c1` (stereo unspecified), the inhibition was -8.92% (inactive).
For `COc1ccc(C(=O)NC(=S)N2CCNC(=O)C2CC(=O)OC(C)C)cc1` (stereo unspecified), the inhibition was -6.8% (inactive).
For `COc1c(O)cc2oc(-c3ccc(O)c(O)c3)cc(=O)c2c1O`, the inhibition was 24.9% (active).
In the case of `O=C1NC(Cc2ccccc2)c2nc3ccc(Br)cc3c(=O)n2-c2cc3ccccc3cc21` (stereo unspecified), the inhibition was 12.3% (inactive).
